# CYP2C9 inh: human CYP2C9 inhibition. P11712. CYP2C9 Supersomes, luciferin-H conversion, luminescence. inhibition, % at 5 µM. actives 20% (n = 96,000). AID 777;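 active = blocking of liver enzyme CYP2C9 beyond about 50% at 5 µM, limit read from the data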
# CYP2C19 act: cytochrome P450 2C19 (human) activation. P33261. recombinant CYP2C19, luciferin-H EGE luminescence; stronger effect = higher value; 0 = fully inhibited enzyme, 1 = untreated enzyme. activation factor at 5 µM. 96,000 tested, under 10 active. AID 1025;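 active = activation factor of at least 2 at 5 µM in the primary screen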;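 note: 0 = wells with 2.5 mM tranylcypromine and 1 = vehicle-only wells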
# Target sequence (P33261 whole entry, looked up): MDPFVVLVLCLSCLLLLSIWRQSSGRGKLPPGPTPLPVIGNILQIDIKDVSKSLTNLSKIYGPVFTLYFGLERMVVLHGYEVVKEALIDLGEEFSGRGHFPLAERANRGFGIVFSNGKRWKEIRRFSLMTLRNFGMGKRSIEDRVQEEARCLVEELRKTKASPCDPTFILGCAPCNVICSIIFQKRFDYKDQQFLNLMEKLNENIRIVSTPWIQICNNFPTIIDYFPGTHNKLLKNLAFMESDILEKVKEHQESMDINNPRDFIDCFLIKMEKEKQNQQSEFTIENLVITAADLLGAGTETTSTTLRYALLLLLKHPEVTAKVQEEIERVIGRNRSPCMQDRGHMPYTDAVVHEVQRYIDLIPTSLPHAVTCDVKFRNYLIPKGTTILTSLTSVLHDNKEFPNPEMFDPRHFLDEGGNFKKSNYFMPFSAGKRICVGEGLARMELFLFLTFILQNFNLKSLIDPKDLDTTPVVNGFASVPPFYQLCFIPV
# PostGolgi yeast: growth inhibition of a yeast mutant, post-Golgi transport screen. post-Golgi transport phenotypic cell assay. inhibition, % at 10 µM. actives 0.9% (n = 98,000). AID 739;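 note: yeast cells grown in 1536-well plates; yeast grown about 18 h at 30C before absorbance read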
# PostGolgi ctrl: growth of the yeast control strain, post-Golgi counter-screen; efflux-deficient yeast background strain, growth absorbance A615, 16 h; inhibition, % at 10 µM; actives 5% (n = 98,000); AID 738
# CYP2C9 activ: increases human cytochrome P450 2C9 activity | recombinant CYP2C9, luciferin-H conversion, luminescence; stronger effect = higher value; factor 1 = untreated enzyme, 0 = blocked | activation factor at 5 µM | actives 1.4% (n = 96,000);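 active = activation factor of 2 or more for CYP2C9 at a 5 µM dose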;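 note: 0 = sulfaphenazole-blocked wells and 1 = vehicle-only wells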
# CYP2C19 inh: blocks human cytochrome P450 2C19 | P33261 | CYP2C19 Supersomes, luciferin-H EGE luminescence, 30 min | inhibition, % at 5 µM | actives 21% (n = 96,000) | AID 778;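 active = CYP2C19 inhibition above a set limit at 5 µM in the primary screen, cut at about 50% in these data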;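 note: plate controls were negative control wells for no effect and 2.5 mM tranylcypromine positive control for full effect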
# * marks the source's active call; other numbers are inactive results; . = not tested or not shown. Rows were chosen to be rich in hits. Some 32% of all compounds tested hit in one or more screens of this group. Cut-off read from the data, not from the text of the source, unless noted: active = inhibition above about 30%; inactive = the rest.
SMILES,CYP2C9 inh,CYP2C19 act,PostGolgi yeast,PostGolgi ctrl,CYP2C9 activ,CYP2C19 inh
CCn1c(SCC(=O)NCCc2ccccc2)nc2c(c1=O)SC(C)C2 (stereo unspecified),92*,0.2,4,3,0.1,76*
COc1ccc(S(=O)(=O)NCc2ccccn2)cc1,12,0.7,-6,-6,0.9,32
c1ccc(OCc2nnc3sc(C4COc5ccccc5O4)nn23)cc1 (stereo unspecified),32,0.7,-11,17,0.7,35
CC1(C)CC(=O)C2=C(C1)N(c1ccc(F)cc1)C(=O)C2(O)C(F)(F)F (stereo unspecified),14,0.5,-11,0,0.9,50*
C=CCn1c(SCc2nc3ccccc3c(=O)[nH]2)nc2ccccc2c1=O,83*,0.7,2,14,0.2,33
CCCCCSc1nc2c(c(=O)[nH]c(=O)n2C)n1CCc1ccccc1,-3,1,.,.,1,0
CC1=NN(S(=O)(=O)c2ccc(F)cc2)C(=O)c2ccccc2O1,4,0.7,-7,-1,1,29
CCn1nnnc1NCc1ccc(N2CCCC2)cc1,81*,0.2,5,0,0.2,79*
COc1ccc(NC(=O)C(C)N(c2ccc(C)cc2)S(C)(=O)=O)c(OC)c1 (stereo unspecified),52*,0.1,-9,23,0.5,90*
COc1cc(/C=N/NC(=O)CCn2c3ccccc3c3ccccc32)ccc1O,65*,0.4,3,20,0.3,60*
COc1ccc(OC)c(C2=Nn3c(nnc3C3CCCCC3)SC2)c1,78*,0.1,24,26,0.2,94*
N#Cc1c(N)c(C(=O)c2ccccc2)n2c1CCC2,-15,0.5,2,-4,1.1,51*
COc1ccc(CC(=O)OC(C)CN2CCCC2)cc1 (stereo unspecified),7,0.9,0,-8,0.9,8
O=S(=O)(NC1CCCCC1)c1cccc(-c2nnc(-c3ccccc3)o2)c1,84*,0.7,17,31*,0.2,29
O=C(/C=C/c1ccccc1)N1CCN(CC(O)COc2ccccc2)CC1 (stereo unspecified),-48,0.9,-6,4,1.5,8
O=C1CC(C(=O)N(c2ccc(F)cc2)C(C(=O)NC2CCCC2)c2ccccn2)CS1 (stereo unspecified),-12,1.1,-12,1,1.1,-12
O=C(CN(C(=O)CNC(=O)c1ccco1)c1ccc(Cl)c(Cl)c1)NC1CCCCC1,89*,0.1,-3,6,0.1,86*
COCCNC(=O)C(c1ccc(C)cc1)N(C(=O)CCC(=O)Nc1ccccn1)C1CCCC1 (stereo unspecified),-4,0.8,.,.,1,18
COc1ccc(-c2noc(CCC(=O)Nc3ccc4c(c3)OCCO4)n2)cc1,76*,0.3,13,24,0.2,66*
CC1CCCN(CCC(=O)c2ccc(Br)cc2)C1 (stereo unspecified),8,0.6,3,14,0.9,42
CC1=CC(C)(C)Nc2ccc(OC(=O)CN3C(=O)c4cccc5cccc(c45)C3=O)cc21,40,0.7,33*,-8,0.6,27
COc1ccc(Cc2nc(-c3ccc(Br)o3)no2)cc1OC,65*,0.1,0,1,0.4,88*
O=C(c1cccnc1)N1CCN(C(=O)c2cccs2)CC1,3,0.7,6,4,1,27
COc1cc(CNCCO)cc(Br)c1OCc1cccs1,-17,0.6,20,4,1.2,44
O=C(Nc1cccnc1)C1COc2ccccc2O1 (stereo unspecified),23,0.4,1,9,0.8,62*
O=C(Cn1c(=O)n(Cc2ccco2)c(=O)c2c3c(sc21)CCCCC3)Nc1ccccc1,43,1,-3,6,0.6,3
C/C(N)=C(/C#N)C(=O)CSc1nnnn1-c1ccccc1,-11,0.4,4,6,1.1,64*

# High-throughput results (PubChem)
